Experimental data: PubChem BioAssay
Unmarked numbers belong to inactive results. The source made the active and inactive calls. Cut-off read from the data, not from the text of the source, unless noted: active = inhibition above about 33%; inactive = the rest.

How the values were obtained:
[1] = StAR promoter reporter inhibitors, counter-screen for LRH-1 inverse agonist project, cell-based, luminescence, high throughput (AID 651611; in the data active = inhibition above about 28%); conditions: StAR promoter luciferase reporter counterscreen, at 3.6 µM, hits give high values
[2] = molecular target: Nuclear receptor subfamily 5 group A member 2 (Homo sapiens) (UniProt O00482); assay: LRH-1 (NR5A2) inverse agonists, retest, confirmation, cell-based, luminescence (AID 651613; in the data active = inhibition above about 42%;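 note: HEK293T cells co-transfected with LRH-1 and StAR promoter luciferase reporter; 0% = vehicle wells and 100% = parental cells lacking receptor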); conditions: cell-based LRH-1 luciferase reporter, inverse agonism; at 3.6 µM; hits give high values
[3] = molecular target: Steroidogenic factor 1 (Homo sapiens) (UniProt Q13285); assay: SF1 (NR5A1) inverse agonists, counter-screen for LRH-1 inverse agonist project, cell-based, luminescence, high throughput (AID 651614; in the data active = inhibition above about 44%;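 note: cells cotransfected with StAR promoter reporter and SF1 expression vector; 0% = vehicle on cells with receptor and 100% = vehicle on cells lacking receptor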); conditions: cell-based SF1 luciferase reporter, at 3.6 µM, hits give high values
[4] = VP16 transactivation reporter inhibitors, counter-screen for LRH-1 inverse agonist project, cell-based, luminescence, high throughput (AID 651615); conditions: Gal4-VP16 luciferase reporter cells, at 3.6 µM, hits give high values

Sequence of Nuclear receptor subfamily 5 group A member 2 (Homo sapiens) (O00482 whole entry, looked up): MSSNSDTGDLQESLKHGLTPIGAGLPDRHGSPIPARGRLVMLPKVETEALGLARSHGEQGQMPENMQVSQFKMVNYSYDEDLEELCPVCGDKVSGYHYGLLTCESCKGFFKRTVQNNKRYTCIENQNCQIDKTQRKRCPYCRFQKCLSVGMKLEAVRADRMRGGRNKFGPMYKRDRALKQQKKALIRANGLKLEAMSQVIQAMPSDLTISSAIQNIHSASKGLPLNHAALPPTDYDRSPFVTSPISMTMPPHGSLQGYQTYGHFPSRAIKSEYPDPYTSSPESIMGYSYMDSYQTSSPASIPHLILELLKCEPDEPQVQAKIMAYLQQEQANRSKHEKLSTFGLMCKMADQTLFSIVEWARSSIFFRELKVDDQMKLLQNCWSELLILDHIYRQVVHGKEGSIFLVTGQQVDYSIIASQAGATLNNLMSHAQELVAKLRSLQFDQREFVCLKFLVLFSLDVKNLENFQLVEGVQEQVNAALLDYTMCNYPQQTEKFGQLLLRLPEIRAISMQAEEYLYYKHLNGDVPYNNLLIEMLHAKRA
Sequence of Steroidogenic factor 1 (Homo sapiens) (Q13285 whole entry, looked up, the tested form may be a part): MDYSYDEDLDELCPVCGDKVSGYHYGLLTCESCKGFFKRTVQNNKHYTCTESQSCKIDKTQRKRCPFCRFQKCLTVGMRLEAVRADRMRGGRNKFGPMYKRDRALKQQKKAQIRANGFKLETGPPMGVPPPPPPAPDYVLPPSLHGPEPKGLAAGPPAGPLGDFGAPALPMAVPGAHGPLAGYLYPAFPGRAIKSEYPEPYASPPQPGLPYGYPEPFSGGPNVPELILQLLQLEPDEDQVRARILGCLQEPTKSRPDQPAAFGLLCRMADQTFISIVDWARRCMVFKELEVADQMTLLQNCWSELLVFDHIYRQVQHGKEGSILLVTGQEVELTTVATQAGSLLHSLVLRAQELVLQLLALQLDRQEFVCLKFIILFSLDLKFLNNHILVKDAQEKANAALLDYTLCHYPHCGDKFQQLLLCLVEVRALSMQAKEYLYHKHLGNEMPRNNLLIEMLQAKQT

Row | SMILES | inhibition [1] | inhibition [2] | inhibition [3] | inhibition [4]
1 | O=C(NCc1cccc(C(F)(F)F)c1)c1cccc(Cl)c1Cl | 7.41% | 46.9% (active) | 48% (active) | 11.8%
2 | COc1ccccc1N1CCN(C(=O)CSc2nc3ccccc3o2)CC1 | -10.2% | 30.2% | 35.1% | -19.8%
3 | Clc1ccccc1-c1nc(N/N=C/c2cccnc2)c2ccccc2n1 | 6.03% | 52.3% (active) | 53.3% (active) | -7.84%
4 | S=C(NCCc1ccccc1)Nc1cccc2cnccc12 | -5.25% | 45.1% (active) | 47.5% (active) | 42.3% (active)
5 | O=C1C=C(N2CCCCCC2)C2(CCCCC2)O1 | 4.6% | 58.5% (active) | 55% (active) | -9.31%
6 | COC(=O)c1ccc(CNC(=O)COC(=O)c2cc(Cl)nc(Cl)c2)cc1 | 11.2% | 52.4% (active) | 37.1% | 11.2%
7 | COc1ccc(N2CC(C(=O)N/N=C/c3ccc(C)cc3)CC2=O)cc1 (stereo not given) | 40.7% (active) | 40% | 29.4% | 19.5%
8 | CCn1nnc(NC(=O)c2ccc([N+](=O)[O-])o2)n1 | 10.3% | 57.8% (active) | 59.9% (active) | -13.8%
9 | C#Cc1ccc(NC(=O)C2(C)CCN2C(=O)Cc2ccc(C(C)(C)C)cc2)cc1 (stereo not given) | 4% | 48% (active) | 39% | 43.9% (active)
10 | COc1ccccc1NC(=O)CN1CCN(CC(=O)Nc2ccc3c(c2)OCCO3)CC1 | 6.64% | 56.8% (active) | 49.5% (active) | -7.19%
11 | Oc1[nH]c2ccccc2c1N=NC(=S)N1CCOCC1 | 74.8% (active) | 78.3% (active) | 80% (active) | 55.2% (active)
12 | COc1cc2c(cc1OC)CN(C(=O)c1cc(=O)c3ccccc3o1)CC2 | 46.3% (active) | 30.2% | 40.7% | 16%
13 | O=C(Nc1ccc2oc(-c3ccncc3)nc2c1)c1ccc([N+](=O)[O-])o1 | 34.1% (active) | 63.7% (active) | 66.2% (active) | -13.7%
14 | Cc1cc(C)nc(NC(=O)c2ccc([N+](=O)[O-])o2)n1 | 17.2% | 61.6% (active) | 53.4% (active) | -11.8%
15 | Cn1c(CN2CCN(c3ccc(Cl)cc3)CC2)nc2ccccc21 | 5.45% | 32.9% | 52.9% (active) | -6.14%
16 | COc1ccc(NC(=O)CSc2n[nH]c(-c3ccccn3)n2)cc1 | 2.28% | 32.4% | 20.2% | 2.72%
17 | N#CCc1ccc(OCCCN2CCC(C(O)(c3ccccc3)c3ccccc3)CC2)cc1 | 8.39% | 40.8% | 27.8% | 12.4%
18 | Cc1cccc(-n2ncc3c2CCCC3NC(=O)C2(C(N)=O)CC2)c1C (stereo not given) | 16.4% | 55% (active) | 48.4% (active) | 50% (active)
19 | CCc1cc(=O)oc2cc(C)cc(OCC(=O)NC3CC3)c12 | -0.05% | 66.5% (active) | 55.9% (active) | 10.2%
20 | CCn1nnnc1SCC(=O)N(C)C1CCS(=O)(=O)C1 (stereo not given) | 12.5% | 47.9% (active) | 48.1% (active) | -0.7%
21 | COC(=O)c1c(NC(=O)c2ccc([N+](=O)[O-])o2)sc2c1CCN(C(C)C)C2 | 28% (active) | 45.3% (active) | 44.1% (active) | 0.53%
22 | CCN(Cc1ccccc1)c1ccc(/C=N/NC(=O)c2cccc(S(=O)(=O)N3CCOCC3)c2)cc1 | 24.6% | 66.8% (active) | 62.3% (active) | 28%
23 | O=C(Cn1cnc2c(nnn2-c2ccccc2)c1=O)NCCc1ccccc1 | 13.4% | 50.9% (active) | 51% (active) | -7.88%
24 | COc1ccc(-c2nnnn2-c2ccccc2OC)cc1 | 8.71% | 53.8% (active) | 54.3% (active) | 0.37%
25 | Cc1ccc(CC(=O)Nc2ccncc2)cc1 | 7.72% | 64.3% (active) | 64.9% (active) | 40.5% (active)
